Screening results (PubChem BioAssay)
The entries come from a sample that favours hits as a whole.
14-3-3 PPI: alters human 14-3-3 gamma binding to Raf peptide; P61981; inhibition, % at 40 µM; 0.19% of 160,000 active; AID 422; FP, 14-3-3gamma / TMR-pS259-Raf peptide binding; in the data active means inhibition above about 30%;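 further: 0% = protein plus tracer without compound and 100% = blank with tracer alone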
Target sequence (P61981 whole entry, looked up): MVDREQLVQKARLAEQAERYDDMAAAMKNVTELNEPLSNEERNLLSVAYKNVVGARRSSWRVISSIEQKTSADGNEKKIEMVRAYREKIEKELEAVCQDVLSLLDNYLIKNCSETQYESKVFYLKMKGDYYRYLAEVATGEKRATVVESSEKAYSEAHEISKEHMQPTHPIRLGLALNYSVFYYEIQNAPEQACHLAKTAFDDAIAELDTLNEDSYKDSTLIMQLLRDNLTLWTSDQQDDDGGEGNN
* hit, by the source's call; + = active, no number.

SMILES | 14-3-3 PPI
CCN(CC)c1ccc(CNc2ccc(Br)cn2)cc1 | -4
O=C1c2cccc3c(N4CCCC4)ccc(c23)C(=O)N1c1ccccc1 | -24
Cc1cccc(C)c1N(C)S(=O)(=O)c1ccc2[nH]cc(C(=O)NCc3ccccn3)c(=O)c2c1 | 44*
CC(C)COC(=O)c1ccc(NS(=O)(=O)c2ccccc2)cc1 | 1
CC(C(=O)N1CCOCC1)N1C(=O)c2ccccc2C1=O (centres undefined) | -5
Cc1ccc(NC(=O)c2cc(S(=O)(=O)NC3CCCCC3)ccc2F)cc1 | -1
CCCSc1nnc2c(n1)OC(c1ccco1)Nc1ccccc1-2 (centres undefined) | -10
O=C(CCn1c(=O)c2ccccc2n(Cc2cccc(F)c2)c1=O)NCc1ccccc1Cl | 1
N#CC1=C(N)OC2=C(C(=O)CCC2)[C@]12C(=O)N(CC(N)=O)c1ccccc12 | 0
COc1ccccc1NC(=O)c1cn(CC(C)C)c(=O)c2cc(OC)c(OC)cc12 | -10
Cc1oc(NC(=O)C(F)(F)F)c(C#N)c1C | 33*
CCOc1cccc2cc(C(N)=O)c(=Nc3ccccc3OC)oc12 | -3
O=C(Nc1ccc(I)cc1C(=O)O)c1ccc(Oc2ccc([N+](=O)[O-])cc2)cc1 | -27
CCOC(=O)c1ccc(NC(=O)C2CC(=O)N(C)C(=Nc3cccc(Cl)c3)S2)cc1 (centres undefined) | -24
Cc1ccc(OCC(=O)Nc2ccc(N3CCCCC3)c(Cl)c2)cc1 | -15
Cc1ccc(Oc2ccc(NC(=O)C(CC(C)C)N3C(=O)c4ccccc4C3=O)cc2)cc1 (centres undefined) | 1
COc1ccc(C(=O)CC(=O)C(=O)N2CCN(c3ccc([N+](=O)[O-])cc3)CC2)cc1 | -11
O=C(NC1CCCCC1)c1ccc2c(c1)N(Cc1cccc(Cl)c1)C(=O)CS2 | 8
Cc1ccc(-n2c(SCc3ccc(C(F)(F)F)cc3)nc3c(c2=O)SCC3)cc1 | -9
O=C(CN(Cc1ccccc1)S(=O)(=O)c1ccc(F)cc1)NCc1ccccc1 | 3
CCCSc1nnc2c(n1)OC(c1ccc(N(CC)CC)cc1)Nc1ccccc1-2 (centres undefined) | 39*
O=C(Nc1ccc2oc(-c3ccc(I)cc3)nc2c1)c1ccc(Cl)c([N+](=O)[O-])c1 | -65
O=[N+]([O-])c1nn(-c2ccc3c(c2)OCCO3)n(O)c1=NCCc1ccccc1 | -12
CC1=C(C(=O)OCCOc2ccccc2)C(c2cccc([N+](=O)[O-])c2)NC(=O)N1C (centres undefined) | -2
CCOc1ccccc1C(=O)Nc1ccc(CC#N)cc1 | -1
SMILES | 14-3-3 PPI
COc1ccc(C(=O)CSc2nccn2C)cc1OC | -6
COc1cc2c(cc1OC)C(C(=O)Nc1ccc(C(C)C)cc1)C(c1ccc(SC)cc1)N(C)C2=O (centres undefined) | -4
Cc1cc(C)nc(SCC(=O)OCC(=O)Nc2ccccc2C#N)n1 | 5
C=CCSc1nnc2c(n1)OC(c1ccncc1)Nc1ccc(Br)cc1-2 (centres undefined) | -25
N#CC(C#N)C(C#N)(C#N)C1CCCCC1=O (centres undefined) | 142*
C=CCSc1nnc2c(n1)OC(c1ccc(N(C)C)cc1)Nc1ccccc1-2 (centres undefined) | 38*
COc1cccc(C(=O)Nc2cccc(-c3nc4ccc(C(=O)c5ccccc5)cc4[nH]3)c2)c1 | -6
Oc1cc2ccccc2cc1CN1COc2ccc3ccccc3c2C1 | -5
CC1=C(C(=O)Nc2ccccc2C(F)(F)F)C(c2ccc(N(C)C)cc2)C2=C(CC(c3ccccc3)CC2=O)N1 (centres undefined) | -11
O=C(O)C1CC=CCC1C(=O)Nc1ccc2c(c1)oc1ccccc12 (centres undefined) | 0
COc1ccc(N=Cc2cc(Br)ccc2O)c(OC)c1 | -50
CC1CC(C)(C)Nc2ccc(OC(=O)c3cccs3)cc21 (centres undefined) | -7
C=CCOc1cccc(C2Nc3ccccc3-c3nnc(SC)nc3O2)c1 (centres undefined) | 134*
COc1ccc(C2CC(c3cccc(Br)c3)Nc3nnnn32)c(OC)c1OC (centres undefined) | -2
O=C(C[n+]1ccc2ccccc2c1)c1ccc2c(c1)Cc1ccccc1-2 | -24
COc1cc(C2Nc3ccc4ncccc4c3C3=C2C(=O)CC(C)(C)C3)ccc1OC(=O)C(C)C (centres undefined) | -7
CC(C)(C)C(=O)Nc1c[nH]c(=O)[nH]c1=O | -6
CCCCCNC(=O)c1c[nH]c2ccc(S(=O)(=O)N(C)c3ccc(C)c(C)c3)cc2c1=O | 5
O=C(c1ccc2c(=O)n(-c3cccc(C(F)(F)F)c3)c(=S)[nH]c2c1)N1CCN(c2ccccc2)CC1 | -1
COc1ccc2nc3oc(C(=O)Nc4cnc5ccccc5c4)cc3cc2c1 | -40
COC(=O)C1=C(C)N(C)C(C)=C(C(=O)OC)C1c1ccc(C(F)(F)F)cc1 | -6
COC(=O)C1=C(C)N(C)C(C)=C(C(=O)OC)C1c1ccc(C(=O)OC)cc1 | 113*
O=C(CCC(=O)N1CCc2ccccc2C1)Nc1nc(-c2cc3ccccc3oc2=O)cs1 | 2
CCOC(=O)C1=C(CC)NC2=C(C(=O)CCC2)C1c1ccccc1OCc1ccccc1 (centres undefined) | -6
C=CCSc1nnc2c(n1)OC(c1ccc([N+](=O)[O-])cc1)Nc1ccccc1-2 (centres undefined) | -41
SMILES | 14-3-3 PPI
CCOC(=O)c1c(NC(C)=O)sc2c1CCC(SC#N)C2=O (centres undefined) | -1
COc1cccc(C2C(C(C)=O)=C(O)C(=O)N2Cc2cccnc2)c1 (centres undefined) | 0
CN(c1ccc(Br)cc1)S(=O)(=O)c1ccc2[nH]cc(C(=O)NCc3ccccn3)c(=O)c2c1 | 147*
O=C(Nc1cccc2c1C(=O)c1ccccc1C2=O)c1ccccc1I | -20
Cc1cc(C=Nc2ccc(N3CCOCC3)cc2)c(O)c([N+](=O)[O-])c1 | 86*
Oc1ccc(Cl)cc1N=Cc1ccc(OCc2ccccc2)cc1 | -7
CCSC1(SCC)N=C(N)C2(C#N)C(c3ccccc3)NC(C)=C(C)C12C#N (centres undefined) | -6
Cc1nc(N2CCCCC2)c2c(C)c(C(=O)O)sc2n1 | -34
Cc1ccccc1C1CC(c2ccc(F)cc2)Nc2ncnn21 (centres undefined) | 4
COc1ccc(C(=S)N2CCCCC2)cc1OC(=O)c1cccc(C)c1 | -4
CN1CCN(C(=O)c2ccc3c(c2)NC(=O)C(N2CCOCC2)S3)CC1 (centres undefined) | 4
Cc1ccccc1Nc1c(-c2ccsc2)nc2ccc(Br)cn12 | -2
Cc1csc(NC(=O)CSc2nc(-c3cccs3)cc(-c3cccs3)c2C#N)n1 | -26
O=C(Nc1cccc(N=Cc2c(O)ccc3cc([N+](=O)[O-])ccc23)c1)c1ccccc1 | 32*
CCOc1ccc(Nc2cc(C(=O)NCc3ccccn3)c3ccccc3n2)cc1 | -4
O=C1c2ccc3c4c(ccc(c24)C(=O)N1c1ccccc1)N(c1ccccc1)C3=O | -69
Cc1ccccc1C(=O)Nc1ccccc1C(=O)Nc1ccccc1 | 35*
O=C(O)C1Cc2c([nH]c3ccccc23)C(c2ccccc2)N1 (centres undefined) | 5
COC(=O)C(NC(=O)C(F)(F)F)(C(C(C)=O)C(C)=O)C(F)(F)F (centres undefined) | -9
CCOC(=O)CSc1ccc(C(=O)NCC(C)C)cc1[N+](=O)[O-] | -7
CCc1ccccc1N(C)S(=O)(=O)c1ccc2[nH]cc(C(=O)NCCc3ccccc3)c(=O)c2c1 | -2
COc1ccccc1N=Cc1c(O)c(C(=O)Nc2ccccc2OC)cc2ccccc12 | 78*
CCOc1ccc(-c2nc3cc(N=Cc4c(O)ccc5ccccc45)ccc3o2)cc1 | -31
c1ccc(-c2cc(-c3ccccc3)n(-c3cc(N4CCOCC4)ncn3)n2)cc1 | 3
CC(C)COC(=O)C(C)Oc1ccc2c(=O)c(Oc3ccc(C(C)(C)C)cc3)coc2c1 (centres undefined) | -4
CCN1C2=C(C(=O)CC(C)(C)C2)C(c2ccc(O)c(Cl)c2)C2=C1CC(C)(C)CC2=O | -2
